From PubChem BioAssay
Sampled rows, rich in hits. Any-hit rate of the full collection: about 4.1%.
ssDAF-12 act – activators of S. stercoralis DAF-12 nuclear receptor | HEK293 ssDAF-12/GRIP1 lit1-tk-luc reporter, luminescence; % of 3 µM dafachronic acid response | activation, % at 6.8 µM | 1% of 370,000 active | AID 652126;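 active = activation above the mean over all tested compounds plus 3 SD, cut at about 0.9% in these data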;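 note: 0% = DMSO-only wells and 100% = 3 µM delta7-dafachronic acid wells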
DAX1 inh-1 – inhibits human nuclear receptor DAX1 | inhibition, % at 6.75 µM | P51843 | HEK293 Gal4-DAX1 luciferase reporter, luminescence | 0.99% of 340,000 active;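 active = inhibition above the mean over all tested compounds plus 3 SD, cut at about 4.2% in these data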;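 note: 0% = DAX1-transfected cells with DMSO and 100% = empty-vector control cells with DMSO; inhibition shows as a rise in luminescence from relieved DAX1 repression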
Target sequence (P51843 207-470 limits assumed): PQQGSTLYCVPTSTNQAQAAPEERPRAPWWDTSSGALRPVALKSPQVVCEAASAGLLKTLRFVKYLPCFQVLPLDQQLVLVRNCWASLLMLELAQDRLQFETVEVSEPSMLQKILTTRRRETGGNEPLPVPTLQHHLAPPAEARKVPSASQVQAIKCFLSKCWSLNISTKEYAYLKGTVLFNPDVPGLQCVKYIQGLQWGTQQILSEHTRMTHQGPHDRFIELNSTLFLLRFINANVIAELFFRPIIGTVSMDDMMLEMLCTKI
DAX1 inh-2 – DAX1 (NR0B1) inhibition, primary screen; HEK293T StAR-luciferase reporter, SF-1/DAX-1 repression relief; inhibition, % at 6.8 µM; 1.1% of 370,000 active; AID 652010;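 active = inhibition above the mean over all tested compounds plus 3 SD, cut at about 3.6% in these data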;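 note: 0% = DAX-1 cells with DMSO and 100% = cells lacking DAX-1 with DMSO; higher inhibition means more luminescence from relief of DAX-1 repression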
hgDAF-12 ag – activates the H. glycines DAF-12 receptor ligand-binding domain | 1.8% of 370,000 active | HEK293 GAL4-hgDAF12 UAS-luciferase reporter, agonist luminescence; normalized to butyrate control | activation, % at 6.8 µM;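 active = activation above a cutoff set at the mean of all screened compounds plus 3 SD, cut at about 10% in these data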;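 note: 0% = DMSO wells and 100% = sodium butyrate wells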
hcDAF-12 act – H. contortus DAF-12 activation, primary screen | HEK293 hcDAF-12 lit1-tk-luc reporter, luminescence; 0% DMSO, 100% Δ7-dafachronic acid | AID 652067 | 1.4% of 370,000 active | activation, % at 6.8 µM;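 active = activation above the mean of all tested compounds plus 3 SD, cut at about 5.5% in these data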;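 note: 100% = response to 3 µM Δ7-dafachronic acid high control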
Active calls of the source: *; · = no result shown.

SMILES | ssDAF-12 act | DAX1 inh-1 | DAX1 inh-2 | hgDAF-12 ag | hcDAF-12 act
CC(=O)N1CSCC1C(=O)NNS(=O)(=O)c1ccccc1 (stereo unspecified) | -1 | · | 0 | -1 | 0
Cc1cccc(C2c3[nH]c4ccccc4c3CCN2Cc2ccc(C)s2)n1 (stereo unspecified) | 1.0* | 0 | 0 | 4 | 6.4*
CCOC(=O)[C@@]12CCCC=C1N(CCc1ccc(Cl)cc1)C(=O)[C@H]2CC(=O)NCc1ccc(C)o1 | -1 | · | -1 | -1 | -5
O=C(CSc1cccc[n+]1[O-])Nc1cc([N+](=O)[O-])ccc1Cl | -1 | 0 | 0 | 2 | -1
NC(=S)COc1ccccc1 | -2 | 3 | 0 | 0 | -3
COc1ccc2[nH]c(-c3ccccc3)cc2c1 | 0 | 4.2* | 2 | 9 | 6.1*
COc1ccc(/C=C2\S/C(=N/S(=O)(=O)c3cccs3)NC2=O)cc1 | -1 | 0 | 1 | 3 | 2
CN1N=C2c3ccccc3CCCC2C1c1ccc(F)cc1 (stereo unspecified) | 0 | 2 | 0 | 2 | 5.6*
CC(O)CNc1nc2sc3c(c2c(=O)n1Cc1ccco1)CCCCC3 (stereo unspecified) | 0 | 1 | 0 | 2 | 1
Cc1cnc(NC(=O)c2cccs2)s1 | 0 | 0 | 2 | 12* | 6.2*
CCn1ncc(C(=O)Nc2cc(C)on2)c1C | -1 | 2 | 1 | 12* | 1
O=C1c2[nH]nc(-c3ccccc3)c2C(c2ccc(F)cc2)N1Cc1ccccc1 (stereo unspecified) | -1 | · | 0 | -1 | 0
COc1ccc(C=O)c(OCc2cn(CC(=O)c3ccc(O)cc3)nn2)c1 | 0 | -1 | 1 | 0 | -2
Cn1cc(CN2CCc3c([nH]c4ccccc34)C2C(C)(C)C)cn1 (stereo unspecified) | -1 | 0 | -1 | -2 | 5.9*
C[N+](C)(C)CCNC(=O)c1ccccc1 | -1 | · | 4.1* | -1 | -1
Cc1c(NC(=O)C(C)OC(=O)c2cc(-c3cccc4ccccc34)nc3ccccc23)c(=O)n(-c2ccccc2)n1C (stereo unspecified) | 0 | -1 | 0 | 11* | -2
COCCCN1C(=O)[C@H](CC(=O)N2CCCC2)[C@]2(C(=O)OC)CCCCC=C12 | -1 | · | 0 | 0 | 1
CCOC(=O)C1CCCN(CC(=O)c2c[nH]c3ccc(C)cc23)C1 (stereo unspecified) | 1.3* | · | 0 | 2 | 2
CCCOc1cccc(C2C(C(=O)c3ccc(C)o3)=C(O)C(=O)N2CCN2CCOCC2)c1 (stereo unspecified) | -1 | 1 | 0 | 1 | 5.8*
Cc1ccc(S(=O)(=O)NC(CC(=O)OCc2ccccc2)C(=O)OCc2ccccc2)cc1 (stereo unspecified) | -2 | 1 | 1 | -2 | -1
Cc1ccc(-c2cn(-c3ccccc3)c(SCC(N)=O)n2)cc1C | -1 | 0 | 2 | 7 | 0
COc1ccc(-c2coc3cc(OC)cc(O)c3c2=O)cc1 | -1 | 5.0* | 2 | 10 | 1
Nc1c(-c2ccccc2)cnn1-c1ccc(C(=O)O)cc1 | 0 | 0 | 2 | 12* | 3
COCCNC(=O)c1cc(-c2cccc(OC)c2)on1 | 0 | 1 | 2 | 11* | 1
COc1ccccc1S(=O)(=O)N(C)C[C@@H]1OCc2cn(nn2)CCCC(=O)N([C@H](C)CO)C[C@H]1C | -1 | 0 | -1 | 0 | -1
SMILES | ssDAF-12 act | DAX1 inh-1 | DAX1 inh-2 | hgDAF-12 ag | hcDAF-12 act
NS(=O)(=O)c1ccc2nc(NC(=O)CS(=O)(=O)c3ccccc3)sc2c1 | 0 | 0 | 0 | 2 | 0
C=CCn1c(SCCOC)nc2c1c(=O)[nH]c(=O)n2C | -1 | 1 | 2 | -3 | 6.5*
COc1cccc(C2NC(=O)CCC2[N+](=O)[O-])c1OC (stereo unspecified) | -1 | 2 | 0 | -2 | -2
CC(C)c1cccc(OCCCCN(C)C)c1 | -1 | 0 | 0 | 0 | 0
C/C(=C\C(=O)c1ccccc1)NNc1nc2ccccc2s1 | -1 | 0 | 0 | -4 | 3
CNC(=S)NNc1ccccc1[N+](=O)[O-] | 0 | 0 | 0 | -4 | 4
Cc1ccccc1N(CC(=O)N/N=C/c1ccc(F)cc1)C(=O)c1ccccc1 | 0.9* | -1 | 0 | 0 | -3
COc1ccc(OCc2cc(C(=O)N(C)Cc3cnccn3)no2)c(Cl)c1 | 0 | 1 | 0 | 8 | 2
CC(C)(C)c1nnc(NC(=S)Nc2ccccc2)s1 | 0 | 0 | 3 | 11* | 1
Cc1cccc(S(=O)(=O)N(C)C[C@H]2OCc3cnnn3CCCC(=O)N([C@H](C)CO)C[C@H]2C)c1 | 1 | 4.4* | 1 | 1 | 0
O=C(CNC1CCCCC1)Nc1cccc([N+](=O)[O-])c1 | -1 | 3 | 0 | 1 | -1
Brc1cccc(C2Nc3cccc4cccc(c34)N2)c1 | 0 | 5.2* | 0 | 2 | 2
CCCCN(C)CCNC(=O)c1ccc(Cn2c(=S)[nH]c3ccc(Br)cc3c2=O)cc1 | -1 | 0 | 4.0* | 0 | 0
O=C(NCCCn1ccnc1)c1cc(-c2cccc(O)c2)on1 | 0 | 4.7* | 1 | 10 | 1
O=C(O)/C=C/C(=O)Nc1nccs1 | 0 | -1 | 0 | 2 | 3
O=C(NCc1c(F)cccc1F)C1CCCN(c2ncccn2)C1 (stereo unspecified) | -1 | · | -1 | 4 | 0
CNC(=S)Nc1ccc(Nc2ccccc2)cc1 | -1 | 0 | 1 | 5 | 0
Cc1cc(NC(=O)Nc2ccc3c(ccn3C)c2)sn1 | -1 | 1 | 1 | 11* | 1
COc1ccc(S(=O)(=O)N(C)C[C@H]2Oc3ccc(NC(=O)c4ccncc4)cc3C(=O)N([C@H](C)CO)C[C@@H]2C)cc1 | 2.6* | -1 | 1 | -1 | -1
CCOc1ccc2nc(Cl)c(C3CC(c4ccco4)=NN3S(=O)(=O)c3ccccc3)cc2c1 (stereo unspecified) | 1.4* | -1 | 0 | 2 | -1
CCCN1CCC2(CC1)NC(C(=O)O)Cc1c2[nH]c2ccccc12 (stereo unspecified) | · | 1 | · | · | ·
O=C(CCC(=O)Nc1ccc(F)cc1)N/N=C/c1c[nH]c2ccccc12 | 0 | -1 | -1 | 0 | 3
CCCCn1cnc2sc(-c3ccccc3)cc2c1=O | 0 | 3 | 2 | 10* | 2
O=C(CC1CC2CCC1C2)Nc1nc(-c2ccccn2)cs1 (stereo unspecified) | -1 | 0 | 0 | 8 | 6.3*
